Compound activity (PubChem BioAssay)
IDE exosite FP = displaces the probe from the exo-site of human IDE | purified IDE, FL-6b probe fluorescence polarization; hits give low values | z-score at 20 µM | hit rate 6.3% among 17,000 | AID 1259349;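 active means z-score of -3 or lower, meaning strong loss of probe binding signal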;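 further: His-tagged human IDE residues 42-1019 made in E. coli with 30 nM FL-6b probe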
Target sequence (P14735 42-1019 limits assumed): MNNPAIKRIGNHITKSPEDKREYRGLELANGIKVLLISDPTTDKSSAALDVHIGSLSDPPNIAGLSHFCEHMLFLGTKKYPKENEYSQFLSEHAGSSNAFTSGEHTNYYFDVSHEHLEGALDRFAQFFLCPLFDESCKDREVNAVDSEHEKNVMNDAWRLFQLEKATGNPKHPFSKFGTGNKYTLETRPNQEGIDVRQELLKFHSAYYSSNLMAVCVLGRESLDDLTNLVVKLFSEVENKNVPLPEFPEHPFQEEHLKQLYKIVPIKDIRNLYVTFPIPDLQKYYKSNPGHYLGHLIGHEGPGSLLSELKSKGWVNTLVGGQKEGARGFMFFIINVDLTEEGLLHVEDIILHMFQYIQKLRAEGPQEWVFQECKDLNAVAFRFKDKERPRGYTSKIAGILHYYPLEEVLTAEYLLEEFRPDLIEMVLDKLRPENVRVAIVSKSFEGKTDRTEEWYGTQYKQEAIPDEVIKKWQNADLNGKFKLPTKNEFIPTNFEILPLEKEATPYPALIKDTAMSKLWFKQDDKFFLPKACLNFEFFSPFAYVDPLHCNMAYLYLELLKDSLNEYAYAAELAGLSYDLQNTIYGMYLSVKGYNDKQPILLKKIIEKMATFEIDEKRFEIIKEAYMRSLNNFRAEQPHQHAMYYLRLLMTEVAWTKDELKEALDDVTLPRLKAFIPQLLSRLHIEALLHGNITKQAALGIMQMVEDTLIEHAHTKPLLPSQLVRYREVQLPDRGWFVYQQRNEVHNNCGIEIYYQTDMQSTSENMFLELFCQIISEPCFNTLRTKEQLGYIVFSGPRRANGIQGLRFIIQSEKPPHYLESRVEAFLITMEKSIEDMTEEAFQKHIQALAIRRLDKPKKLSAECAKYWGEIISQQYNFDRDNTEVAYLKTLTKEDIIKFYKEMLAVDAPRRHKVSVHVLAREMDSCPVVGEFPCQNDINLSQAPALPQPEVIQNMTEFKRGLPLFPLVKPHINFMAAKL
An asterisk follows results filed as active; ! = not confirmed by another sample. Shown is part of a subset that was picked to be rich in hits.

SMILES	IDE exosite FP
COc1ccccc1NC(=O)N1CC(=O)N2[C@H](CO)[C@@H](c3ccc(-c4cccc(C)c4)cc3)[C@@H]2C1	-9.4*
O=C1CN(S(=O)(=O)Cc2ccccc2)C[C@H]2[C@@H](c3ccc(C#Cc4cccnc4)cc3)[C@H](CO)N12	0.3
COc1ccccc1-c1ccccc1[C@@H]1[C@@H](C#N)N(C(=O)C2CCC2)[C@H]1CO	3.9
CC(=O)NC[C@H]1[C@@H](c2ccc(C3=CCCC3)cc2)[C@@H](CO)N1C(=O)CN(C)C	0.22
O=C(c1ccc2c(c1)OCO2)N1CCCCN2[C@H](CO)[C@@H](c3ccc(-c4ccccc4)cc3)[C@@H]2C1	0.43
CN(C)C(=O)c1ccc(-c2ccc([C@H]3[C@@H](CO)N4C(=O)CN(C(=O)C5CCCC5)C[C@@H]34)cc2)cc1	3.1
CN(C)CC(=O)N1[C@H](C#N)[C@@H](c2ccc(-c3ccccc3F)cc2)[C@H]1CO	0.21
O=C(NC1CCCCC1)N1CC(=O)N2[C@H](CO)[C@@H](c3ccc(-c4cccc(F)c4)cc3)[C@H]2C1	-1.6
C[C@@H]1CCn2cc(nn2)COC[C@@H](Cc2ccccc2)NC1=O	0.082
O=C(Nc1ccc(F)cc1)N1CC(=O)N2[C@H](CO)[C@@H](c3ccc(-c4ccc(F)cc4)cc3)[C@@H]2C1	0.75
O=C(CC1CC1)N1CC(=O)N2[C@@H](CO)[C@H](c3ccc(C#Cc4cccc(F)c4)cc3)[C@@H]2C1	-1.5
N#C[C@H]1[C@@H](c2ccccc2-c2cccc(F)c2)[C@H](CO)N1C(=O)C1CC1	1.9
CCC(=O)N1CC(=O)N2[C@@H](CO)[C@H](c3ccc(-c4ccccc4F)cc3)[C@@H]2C1	0.65
COc1ccccc1NC(=O)N1C[C@@H]2N[C@H](C1)C2c1ccc(/C=C/c2ccccc2)cc1 (stereo partly drawn)	-0.39
CCC(=O)N1CCCCN2[C@@H](CO)[C@H](c3ccc(/C=C/c4ccccc4)cc3)[C@@H]2C1	-7.2*
O=C(c1ccccc1F)N1C[C@@H]2[C@H](c3ccccc31)[C@@H](CO)N2Cc1ccc2c(c1)OCO2	1.4
COc1ccccc1NC(=O)N1CC(=O)N2[C@H](CO)[C@H](c3ccc(C#CC4CC4)cc3)[C@H]2C1	1.7
C[C@@H](O)C#Cc1ccc([C@H]2[C@@H](CO)N3CCCCN(C(=O)c4ccc(F)cc4)C[C@H]23)cc1	1.7
O=C(Nc1cccc(F)c1)N1CCCCN2[C@H](CO)[C@@H](c3ccc(C#CC4CC4)cc3)[C@H]2C1	1.4
O=C(CC1CC1)N1CC(=O)N2[C@@H](CO)[C@@H](c3ccc(C#Cc4ccc(F)cc4)cc3)[C@@H]2C1	2.4
O=C(Cc1ccccc1)N1CC(=O)N2[C@H](C1)[C@H](c1ccc(-c3cccc(F)c3)cc1)[C@@H]2CO	2.6
Cc1cccc(-c2ccc([C@@H]3[C@H](CO)N4CCCCN(S(=O)(=O)c5cn(C)cn5)C[C@@H]34)cc2)c1	-20*
CCN(C[C@H]1[C@H](c2ccccc2)[C@@H](CO)N1C(C)=O)C(=O)NC(C)C	-0.61
Cn1cnc(S(=O)(=O)N2CCCCN3[C@@H](CO)[C@@H](c4ccc(-c5ccc(F)cc5)cc4)[C@@H]3C2)c1	-2.1
CCCNC(=O)N1CC(=O)N2[C@H](CO)[C@@H](c3ccc(C#Cc4ccccc4)cc3)[C@@H]2C1	-6.9*
SMILES	IDE exosite FP
Cc1ccccc1S(=O)(=O)N1CCCCN2[C@@H](CO)[C@H](c3ccc(-c4cncnc4)cc3)[C@@H]2C1	3.7
CO[C@@H]1CN(C)C(=O)c2cc(NC(=O)CC(F)(F)F)ccc2OC[C@H](C)N(CC2CC2)C[C@@H]1C	0.33
C[C@@H]1CCCCO[C@H](CN(C)S(=O)(=O)c2cn(C)cn2)[C@H](C)CN([C@@H](C)CO)C(=O)c2cc(NC(=O)Nc3cccc4ccccc34)ccc2O1	-1.7
O=C(c1ccccc1)N1CC(=O)N2[C@@H](CO)[C@H](c3ccc(/C=C/c4ccccc4)cc3)[C@@H]2C1	-3.4*
O=C(C[C@H]1C[C@@H]2c3cc(NC(=O)c4ccc5c(c4)OCO5)ccc3O[C@@H]2[C@H](CO)O1)NCCN1CCCCC1	-1.1
O=C(Cc1ccncc1)N1C[C@@H]2N[C@H](C1)C2c1ccc(/C=C/c2ccccc2)cc1 (stereo partly drawn)	-4.6*!
COc1ccc(-c2ccc([C@H]3[C@H]4CN(C(=O)Cc5ccccn5)CC(=O)N4[C@H]3CO)cc2)cc1	-0.84
COc1ccccc1-c1ccc(C2[C@@H]3CN(S(=O)(=O)c4ccc(F)cc4)C[C@H]2N3)cc1 (stereo partly drawn)	-3.1*!
CC(C)NC(=O)N1CCCCN2[C@H](C1)[C@@H](c1ccc(C#C[C@@H](C)O)cc1)[C@@H]2CO	0.85
C[C@@H]1CCCCO[C@@H](CN(C)C(=O)c2ccncc2)[C@H](C)CN([C@@H](C)CO)C(=O)c2cc(NS(=O)(=O)c3cccs3)ccc2O1	0.33
O=C(c1cccnc1)N1CCCCN2[C@@H](CO)[C@H](c3ccc(C#Cc4cccnc4)cc3)[C@@H]2C1	0.61
CS(=O)(=O)N1CC(=O)N2[C@H](CO)[C@@H](c3ccc(C#Cc4cccc(F)c4)cc3)[C@@H]2C1	1.5
COc1cc(CN2CC3(CCN(C(=O)c4cccnc4)CC3)c3c([nH]c4cc(OC)ccc34)[C@@H]2CO)cc(OC)c1	-4.1*
COc1ccc2c3c([nH]c2c1)[C@H](CO)N(Cc1ccccn1)CC31CN(Cc2cccc(F)c2)C1	-1.6
O=C(c1ccc(F)cc1)N1CCCCN2[C@H](CO)[C@H](c3ccc(/C=C/c4ccccc4)cc3)[C@@H]2C1	6.9
COc1ccc(S(=O)(=O)N2[C@@H]3CNC[C@H]2C3c2ccc(-c3ccncc3)cc2)cc1 (stereo partly drawn)	3.1
N#C[C@H]1[C@H](c2ccccc2)[C@@H](CO)N1C(=O)Nc1cccc(F)c1	-1.3
Cc1cccc(S(=O)(=O)N2C[C@H]3[C@@H](c4ccccc42)[C@H](CO)N3CC2CCCC2)c1	2.6
C[C@H]1CNC(=O)[C@H](Cc2ccc(C(F)(F)F)cc2)CCn2nncc2COC1	0.65
Cc1cccc(-c2ccc([C@H]3[C@H](CO)N4CCCCN(S(=O)(=O)c5cccc(C)c5)C[C@@H]34)cc2)c1	1.1
CN(C)CC(=O)N1[C@H](C#N)[C@H](c2ccc(-c3ccccc3F)cc2)[C@@H]1CO	-1.6
COc1ccc2c3c(n(C)c2c1)[C@@H](CO)N(CC1CC1)CC31CN(C(=O)Nc2ccc(F)cc2F)C1	-0.88
O=C1CN(S(=O)(=O)Cc2ccccc2)C[C@H]2[C@H](c3ccc(C#Cc4cccnc4)cc3)[C@H](CO)N12	-0.55
CCS(=O)(=O)N1CC2(CN(C)[C@@H](CO)c3c2c2ccc(OC)cc2n3C)C1	-1.1
O=C(c1ccc(F)cc1)N1CCCCN2[C@@H](CO)[C@H](c3ccc(/C=C/c4ccccc4)cc3)[C@@H]2C1	-3.4*
CO[C@@H]1CN(C)C(=O)c2ccc(NS(C)(=O)=O)cc2OC[C@H](C)N(CC2CC2)C[C@@H]1C	0.6
COc1cccc(-c2ccc([C@H]3[C@H]4CN(C(=O)C5CCCCC5)CC(=O)N4[C@H]3CO)cc2)c1	-3.4*
CC(C)NC(=O)N1CCCCN2[C@H](C1)[C@H](c1ccc(C#C[C@H](C)O)cc1)[C@@H]2CO	0.93
O=C(C[C@@H]1CC[C@H]2[C@@H](COC[C@H](O)CN2Cc2nccs2)O1)NCc1ccccc1Cl	0.13
